Pf growth 48h: P. falciparum growth inhibition at 48 hours (one generation) | P. falciparum luciferase growth in erythrocytes, 48 h | 310,000 compounds, 5.9% hits | AID 504832 | Potency, µM (series often up to 28.7 µM), for the others: at the top dose activity change, negative = inhibition, most hits filed as inhibitors; further: on the % scale 0 is the no-effect control and ±100 the full control effect
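Firefly luciferase activity from engineered P. falciparum reports growth; inhibitors lower the luminescent signal. Cultures contained 2% hematocrit erythrocytes at 0.1% final parasitemia.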
SARS PLP yeast: blocks SARS-CoV papain-like protease in a yeast assay; S. cerevisiae expressing SARS-CoV PLpro, growth rescue; 330,000 compounds, 0.19% hits; Potency, µM (series often up to 32.9 µM), for inactives: top-dose activity, positive = growth rescue, most hits filed as activators; calls by dose curve; further: 0% is about no effect; nearly all actives have a fitted effect of over 55% in size
AmpC no deterg: inhibitors of E. coli AmpC beta-lactamase without detergent | 330,000 compounds, 0.52% hits | AmpC nitrocefin hydrolysis, absorbance 480 nm, 0.0001% Triton | P00811 | Potency, µM (series often up to 57.1 µM), for inactives: top-dose activity change, negative = inhibition, usual class: inhibitors | AID 485341;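 further: plate controls were no compound for no effect and no enzyme for full effect; nearly all actives have a fitted effect of over 20% in size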
Target sequence (P00811 whole entry, looked up): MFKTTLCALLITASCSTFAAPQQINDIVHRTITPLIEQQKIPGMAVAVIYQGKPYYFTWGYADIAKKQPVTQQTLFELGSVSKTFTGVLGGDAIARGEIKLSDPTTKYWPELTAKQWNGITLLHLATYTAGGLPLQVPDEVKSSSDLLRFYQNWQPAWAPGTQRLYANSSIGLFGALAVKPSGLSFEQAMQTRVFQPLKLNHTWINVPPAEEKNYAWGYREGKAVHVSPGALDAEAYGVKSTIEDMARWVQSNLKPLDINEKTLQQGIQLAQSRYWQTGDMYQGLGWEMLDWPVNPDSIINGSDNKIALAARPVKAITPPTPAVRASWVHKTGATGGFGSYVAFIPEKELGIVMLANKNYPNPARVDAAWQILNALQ
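20 mM phosphate pH 7.0 + 0.01% (detergent screen) or 0.0001% Triton X-100; 5.3 nM AmpC reagent; cpd preinc 15 min RT; nitrocefin (800 uM stock) to start; A480 q20 s × 4 min; Activity was normalised to no-enzyme and no-compound control wells.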
Pf growth 96h: P. falciparum growth inhibition at 96 hours; 320,000 compounds, 6.9% hits; Potency, µM (doses to about 28.7 µM), for inactives: top-dose activity change, negative = inhibition, most hits filed as inhibitors; P. falciparum luciferase reporter growth, 96 h; further: on the % scale 0 is the no-effect control and ±100 the full control effect
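P. falciparum expressing integrated firefly luciferase grown in erythrocytes (2% hematocrit, 0.05% parasitemia final) with compounds for 96 hours at 37 C, 5% CO2. Growth inhibition read as loss of luminescence after adding luciferase detection reagent.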
Sm TGR inh: S. mansoni TGR enzyme inhibition. Q962Y6. purified TGR, DTNB reduction, TNB absorbance 405 nm. Potency, µM (titrated, usually from 114 µM), for inactives: at the top dose activity change, negative = inhibition, actives largely listed as inhibitors. 360,000 compounds, 3% hits; further: on the % scale 0 is the no-effect control and ±100 the full control effect; nearly all actives have a fitted effect of over 60% in size
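First, TGR (20 nM dispensed) and NADPH were mixed with compound. Second, a 15 min room-temperature incubation followed. Third, further NADPH and then DTNB were added to start the reaction. Finally, TNB absorbance was monitored kinetically.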
AmpC detergent: blocks E. coli AmpC beta-lactamase in detergent assay; P00811; AmpC hydrolysis of nitrocefin, absorbance 480 nm, 0.01% Triton; Potency, µM (doses to about 114 µM), without a hit: at the top dose activity change, negative = inhibition, actives largely listed as inhibitors; 370,000 compounds, 0.041% hits;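 further: 0% = no-compound wells and -100% = no-enzyme wells; nearly all actives have a fitted effect of over 25% in size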
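AmpC (5.3 nM in the dispensed reagent) in 20 mM phosphate pH 7.0 with 0.01% (detergent screen) or 0.0001% Triton X-100 was preincubated with compounds for 15 min at room temperature. Nitrocefin was then added from an 800 uM solution, and hydrolysis was followed at 480 nm.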
* hit, by the source's call; ? = inconclusive; / = not tested or not shown; [ ] = dose if it differs, or a comment. Most compounds without a hit are left out; they make up all but 12% or so of the library. Unless noted, the call rests on the fitted dose curve; in most records, active means well fitted curve in the direction sought with a large enough effect; inconclusive means small, poorly fitted or top-dose-only effect, or another doubt; inactive means no such curve, though single readings can be large; an effect the other way counts as inactive or inconclusive. Potency means the concentration at half of the fitted maximal effect.

SMILES	Pf growth 48h	SARS PLP yeast	AmpC no deterg	Pf growth 96h	Sm TGR inh	AmpC detergent
COc1ccc(-c2[nH]ncc2CN(Cc2nccn2C)C(C)C)c(F)c1	-7%	1%	16%	22%	30%	5%
Cc1ccccc1Oc1cc(-n2ncc(Cl)c(Cl)c2=O)ncn1	?	-86%	-16%	-29%	2µM*	-22%
CN(C)S(=O)(=O)c1cccc(-c2nn(-c3ccccc3)cc2/C=C(/C#N)C(=O)NCc2ccco2)c1	0%	15%	-16%	?	16%	-1%
COC(=O)c1cccc(C23CC4(C2)[C@H](CN(Cc2cccnc2)[C@@H]4c2ccccc2)C3c2ccc(C(F)(F)F)cc2)c1 (stereo partly specified)	2.3µM*	1%	25%	?	?	-2%
COC(=O)[C@H](C)N(Cc1ccc(Cl)c(Cl)c1)S(=O)(=O)CCNC1CCCC1	/	4%	78%	/	/	/
COc1ccc(C(C(=O)NCC2CCCO2)N(C(=O)c2snc(C(N)=O)c2N)c2ccccc2)cc1OC (stereo unspecified)	?	2%	120%	?	-10%	-13%
Cc1ccsc1/C=N/N=C/c1sccc1C	488%	-7%	-26%	8.3µM*	1%	10%
CCC(C)N(CC(=O)Nc1cccc(C)c1C)C(=O)CCl (stereo unspecified)	?	-1%	-7%	3.7µM*	20µM*	-13%
O=C(CCN1CCCCC1)c1ccc2c(c1)OCO2	6%	-18%	-34%	-39%	0.28µM*	0%
CC(Sc1nnc(-c2cccs2)n1-c1ccccc1)C(=O)NCc1ccco1 (stereo unspecified)	-9%	6%	-14%	/	45µM*	-7%
O=C(CCN1C(=O)/C(=C\c2ccccc2F)SC1=S)Nc1ccc(C(=O)O)c(O)c1	-17%	-3%	-33%	6%	-19%	-12%
CC(=O)Nc1ccc(NC(=O)CN(c2ccc([N+](=O)[O-])cc2)S(=O)(=O)c2ccccc2)cc1	22%	1%	-56%	2.9µM*	11%	4%
Cc1ccc(-c2nnc(Nc3ccc(CC(N)=O)cc3)c3ccccc23)cc1S(N)(=O)=O	0%[0.00184 µM]	1%	-28%	39%	-12%	-3%
Cc1cc(C)cc(OCCOc2cccc(C=C3C(=O)NC(=O)NC3=O)c2)c1	26%	8%	-28%	38%	32µM*	0%
O=C(NNC(=O)c1cccc(Br)c1)Nc1ccc(Cl)cc1	7%	-1%	-40%	-4%	-9%	0%
CC(NC(=O)c1ccc(CS(=O)(=O)Cc2ccccc2F)o1)c1ccc2c(c1)OCCO2 (stereo unspecified)	?	6%	-37%	?	35µM*	-1%
Cc1cc(Cl)ccc1OCC(=O)Nc1ccccc1CO	13µM*	-7%	-6%	26%	5%	?
Cc1ccc(C(=O)Nc2c(-c3ccccc3)nc3ccccn23)cc1C	/	/	/	/	-2%	0%
CCc1ccc(-c2nc(CS(=O)CC(=O)NCc3ccc(F)cc3)c(C)o2)cc1 (stereo unspecified)	/	/	/	/	?	-5%
O=C(NCc1ccc(F)cc1)c1ccncc1	-13%	6%	-4%	6.6µM*	10%	?
Cn1c(=O)c(Oc2ccc(F)cc2)c(O)c2ccccc21	-9%	13%	-25%	-23%	1%	0%
CCOC(=O)c1c(-c2ccccc2)csc1NC(=O)c1nc(SCC)ncc1Cl	/	/	/	/	-1%	11%
COc1cc2c(cc1OC)C1O[C@](CCCCN3C(=O)c4ccccc4C3=O)(C2)OC2=C1C(=O)CCC2	1.5µM*	-5%[6.58 µM]	88%[11.4 µM]	1.5µM*	?	?
CCCN(CCC)CCNC(=O)c1cc2c(-c3ccccc3F)nn(C)c2s1	3.3µM*	-2%	-4%	1%	-9%	0%
Clc1ccc(Cn2cnc3ccccc32)cc1	?	-10%	-14%	2%	-15%	5%
SMILES	Pf growth 48h	SARS PLP yeast	AmpC no deterg	Pf growth 96h	Sm TGR inh	AmpC detergent
c1ccc2c(c1)oc1c(NCCCn3ccnc3)ncnc12	5%	-4%	-18%	?	0%	1%
CC(C(=O)N1CCCC1)c1ccc([N+](=O)[O-])cc1 (stereo unspecified)	6%	24%	-17%	15µM*	7%	1%
CCn1cnc2cc(NCc3ccc(OC)cc3)ccc21	/	-6%	-18%	46%	7%	-8%
O=C(CSc1ccsc1[N+](=O)[O-])Nc1cccc(F)c1	18%	-1%	-52%	17%	?	-9%
COc1cnc(-c2ccccn2)nc1Oc1cccc(C(F)(F)F)c1	2.3µM*	8%	131%	1.7µM*	1%	-4%
Cc1ccc2nc(NC(=O)c3ccc(NS(=O)(=O)c4cccs4)cc3)sc2c1	?	-20%	-41%	0.47µM*	0%	-14%
Cc1ccc(/C=c2\s/c(=C(/C#N)C(=O)N3CCCC3)n(Cc3ccco3)c2=O)s1	?	-2%	-33%	20%	5µM*	0%
O=C(CSc1ccsc1[N+](=O)[O-])NCc1ccccc1	124%	-1%	-24%	15µM*	?	-15%
Cc1ccc(S(=O)(=O)c2nc(-c3cccs3)oc2SCc2ccc(F)cc2)cc1	/	/	/	/	7%	6%
O=C(Nc1nnc(-c2ccc3c(c2)CCCC3)o1)C1CCCCC1	/	15%	-26%	86%	-1%	-15%
COc1ccc(C(=O)NC(=S)N2CCCCC2)cc1	/	9%	-3%	-3%	-14%	4%
CCCCc1ccc(NC(=O)CSCc2cc(=O)[nH][nH]2)cc1	-15%	5%	18µM*	/	-3%	-1%
CCN(CC)c1ccc(S(=O)(=O)Nc2cc(Cl)ccc2Cl)cc1NC(=S)NC(=O)C1CCCC1	-10%	-7%	25µM*	-27%	-1%	?
CCOC(=O)N1CCN(CCC(=O)Nc2cc([N+](=O)[O-])ccc2OC)CC1	-9%	-15%	-20%	?	-10%	?
